The supplement of paper PMC10849652
About 7,900 targets were measured; listed, in parts, are those with a hit and a random draw of the rest. About 0.6% of all pairs of compound and target were hits. Values without a mark were called inactive.

Columns and labels:
Experiment in all cases: log2 fold change, soluble protein after heating vs DMSO (PISA); higher = thermal stabilisation; K562 cells, 10 uM, 30 min; active = over 0.2 and 3.5 SD of the protein, either way, in both replicates (recomputed)
[1] = compound: C1=CC=C(C=C1)[C@H](COC2=CC3=C(C=C2)NC(=O)N3)NC(=O)C4=CC=CN(C4=O)CC5=CC(=C(C=C5)F)F
Outline: (§1)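 K562 cells (2×10^6 cells/mL) were treated with 10 μM compound for 30 min, and aliquots were heated for 3 min over 48°C-58°C. Pooled aliquots were extracted in PBS with 0.5% NP-40 at 4°C, and the supernatant after 21,000xg for 90 min was measured by TMTpro 16plex LC-MS/MS with channel sums equalised. Reported thermal stability, relative to control samples and from duplicates, is a log2 fold change.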

[2] = compound: CC1=C(SC2=C1C(=N[C@H](C3=NN=C(N32)C)CC(=O)N)C4=CC=C(C=C4)Cl)C
Outline: as §1

[3] = compound: CC1=C2C(=CC=C1)N=C(N(C2=O)C3=CC=CC=C3C)CN4C=NC5=C(N=CN=C54)N
Outline: as §1

[4] = compound: Cc1sc2c(c1C)C(c1ccc(Cl)cc1)=N[C@@H](CC(=O)OC(C)(C)C)c1nnc(C)n1-2
Outline: as §1

[5] = compound: c1ccc([C@@H]2C[C@H]2NC2CCNCC2)cc1
Outline: as §1

Chain of UniProt Q9Y485 (Q9Y485 whole entry, looked up): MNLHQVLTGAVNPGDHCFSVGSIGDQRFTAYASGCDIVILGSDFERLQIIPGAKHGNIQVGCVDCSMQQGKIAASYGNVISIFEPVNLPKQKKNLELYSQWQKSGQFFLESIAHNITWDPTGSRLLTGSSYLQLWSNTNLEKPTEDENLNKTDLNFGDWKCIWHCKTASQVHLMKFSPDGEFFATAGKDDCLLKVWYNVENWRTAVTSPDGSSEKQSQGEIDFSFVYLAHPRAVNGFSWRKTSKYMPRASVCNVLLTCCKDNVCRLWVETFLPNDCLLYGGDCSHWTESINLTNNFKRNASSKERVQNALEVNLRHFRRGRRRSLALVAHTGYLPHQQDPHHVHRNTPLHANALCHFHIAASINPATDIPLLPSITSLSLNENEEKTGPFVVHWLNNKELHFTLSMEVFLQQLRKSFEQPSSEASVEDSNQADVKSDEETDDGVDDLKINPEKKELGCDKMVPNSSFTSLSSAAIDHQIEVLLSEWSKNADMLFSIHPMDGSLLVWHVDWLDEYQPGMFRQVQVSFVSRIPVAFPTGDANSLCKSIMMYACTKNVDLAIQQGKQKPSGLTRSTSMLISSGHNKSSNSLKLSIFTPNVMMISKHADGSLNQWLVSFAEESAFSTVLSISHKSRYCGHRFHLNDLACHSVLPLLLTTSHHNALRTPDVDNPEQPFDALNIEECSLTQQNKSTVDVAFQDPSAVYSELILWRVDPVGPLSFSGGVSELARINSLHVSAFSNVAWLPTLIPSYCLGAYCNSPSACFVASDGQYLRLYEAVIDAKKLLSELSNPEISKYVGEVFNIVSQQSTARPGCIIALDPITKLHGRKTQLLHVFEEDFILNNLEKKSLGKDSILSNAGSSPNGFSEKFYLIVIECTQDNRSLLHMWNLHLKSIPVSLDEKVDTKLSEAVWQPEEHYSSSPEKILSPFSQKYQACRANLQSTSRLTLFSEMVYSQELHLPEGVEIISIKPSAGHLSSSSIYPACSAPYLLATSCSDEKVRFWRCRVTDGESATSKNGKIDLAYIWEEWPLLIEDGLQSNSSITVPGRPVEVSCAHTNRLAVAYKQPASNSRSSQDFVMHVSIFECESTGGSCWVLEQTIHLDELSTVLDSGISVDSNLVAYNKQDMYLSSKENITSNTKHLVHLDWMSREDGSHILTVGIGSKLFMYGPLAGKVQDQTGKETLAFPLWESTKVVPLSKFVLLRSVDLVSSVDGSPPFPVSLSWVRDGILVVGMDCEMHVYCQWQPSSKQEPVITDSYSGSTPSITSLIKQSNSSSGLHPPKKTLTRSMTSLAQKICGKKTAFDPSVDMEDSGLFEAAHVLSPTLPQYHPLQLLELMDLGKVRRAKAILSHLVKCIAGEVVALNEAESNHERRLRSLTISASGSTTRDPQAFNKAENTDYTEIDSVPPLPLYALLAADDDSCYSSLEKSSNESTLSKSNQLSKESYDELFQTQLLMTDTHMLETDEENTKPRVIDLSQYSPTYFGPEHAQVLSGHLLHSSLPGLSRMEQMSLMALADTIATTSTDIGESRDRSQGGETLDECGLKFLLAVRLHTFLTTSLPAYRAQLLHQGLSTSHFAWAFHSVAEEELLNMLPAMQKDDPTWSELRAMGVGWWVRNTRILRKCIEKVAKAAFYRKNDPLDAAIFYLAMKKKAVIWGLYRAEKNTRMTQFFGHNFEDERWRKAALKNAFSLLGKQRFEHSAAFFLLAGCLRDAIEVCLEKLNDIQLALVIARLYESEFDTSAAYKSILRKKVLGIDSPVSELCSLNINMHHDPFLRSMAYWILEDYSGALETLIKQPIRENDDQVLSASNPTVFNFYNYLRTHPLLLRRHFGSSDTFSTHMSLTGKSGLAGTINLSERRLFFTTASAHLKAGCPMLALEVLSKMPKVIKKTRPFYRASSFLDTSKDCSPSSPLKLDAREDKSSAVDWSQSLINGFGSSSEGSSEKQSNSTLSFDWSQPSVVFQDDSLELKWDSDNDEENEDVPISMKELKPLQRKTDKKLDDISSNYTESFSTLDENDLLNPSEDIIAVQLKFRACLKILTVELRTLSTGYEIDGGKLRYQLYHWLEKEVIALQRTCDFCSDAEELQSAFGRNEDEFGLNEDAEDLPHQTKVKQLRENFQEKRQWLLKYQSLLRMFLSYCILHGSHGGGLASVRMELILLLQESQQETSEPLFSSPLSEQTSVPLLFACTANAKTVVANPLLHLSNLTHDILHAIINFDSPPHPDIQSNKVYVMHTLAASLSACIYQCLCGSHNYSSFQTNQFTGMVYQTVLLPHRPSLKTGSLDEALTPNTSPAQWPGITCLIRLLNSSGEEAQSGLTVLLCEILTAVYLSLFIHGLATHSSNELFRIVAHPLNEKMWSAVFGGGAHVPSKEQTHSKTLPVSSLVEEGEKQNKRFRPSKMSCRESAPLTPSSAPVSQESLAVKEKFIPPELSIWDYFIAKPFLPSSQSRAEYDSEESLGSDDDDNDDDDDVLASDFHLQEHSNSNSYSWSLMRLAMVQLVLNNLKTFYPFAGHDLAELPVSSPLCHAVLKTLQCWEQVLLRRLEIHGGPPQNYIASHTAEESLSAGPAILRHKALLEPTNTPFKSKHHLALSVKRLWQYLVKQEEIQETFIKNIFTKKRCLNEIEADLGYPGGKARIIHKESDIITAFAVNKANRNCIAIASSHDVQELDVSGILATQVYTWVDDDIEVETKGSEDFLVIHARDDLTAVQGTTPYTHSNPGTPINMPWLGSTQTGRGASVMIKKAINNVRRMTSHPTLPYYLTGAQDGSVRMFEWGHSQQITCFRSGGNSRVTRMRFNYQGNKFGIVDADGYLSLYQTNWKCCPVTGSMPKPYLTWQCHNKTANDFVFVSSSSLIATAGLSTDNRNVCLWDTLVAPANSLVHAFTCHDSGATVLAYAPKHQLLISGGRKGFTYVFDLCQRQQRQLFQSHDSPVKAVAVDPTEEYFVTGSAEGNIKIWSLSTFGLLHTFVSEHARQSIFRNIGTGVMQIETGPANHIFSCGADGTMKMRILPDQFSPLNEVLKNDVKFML
Chain of UniProt O00148 (O00148 whole entry, looked up): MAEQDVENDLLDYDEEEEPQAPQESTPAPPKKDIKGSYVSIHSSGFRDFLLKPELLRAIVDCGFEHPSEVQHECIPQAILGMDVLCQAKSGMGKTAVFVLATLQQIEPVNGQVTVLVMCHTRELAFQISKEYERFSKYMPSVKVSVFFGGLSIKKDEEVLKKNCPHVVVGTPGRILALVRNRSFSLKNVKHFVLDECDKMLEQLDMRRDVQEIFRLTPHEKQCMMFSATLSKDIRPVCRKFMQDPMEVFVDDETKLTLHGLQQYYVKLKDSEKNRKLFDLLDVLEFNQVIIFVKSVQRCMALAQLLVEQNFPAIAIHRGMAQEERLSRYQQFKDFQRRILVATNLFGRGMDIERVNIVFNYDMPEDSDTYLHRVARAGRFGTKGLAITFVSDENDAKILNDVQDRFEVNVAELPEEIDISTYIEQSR
Chain of UniProt Q8N5C7 (Q8N5C7 whole entry, looked up): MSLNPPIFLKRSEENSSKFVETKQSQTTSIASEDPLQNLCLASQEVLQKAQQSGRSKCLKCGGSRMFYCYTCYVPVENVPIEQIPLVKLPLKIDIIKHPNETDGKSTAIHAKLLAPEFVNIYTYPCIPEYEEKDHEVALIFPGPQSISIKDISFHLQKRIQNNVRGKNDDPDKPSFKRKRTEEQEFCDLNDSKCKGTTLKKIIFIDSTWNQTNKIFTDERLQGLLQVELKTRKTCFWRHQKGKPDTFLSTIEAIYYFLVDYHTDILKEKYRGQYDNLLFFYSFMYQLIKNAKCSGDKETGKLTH
Chain of UniProt O60573 (O60573 whole entry, looked up): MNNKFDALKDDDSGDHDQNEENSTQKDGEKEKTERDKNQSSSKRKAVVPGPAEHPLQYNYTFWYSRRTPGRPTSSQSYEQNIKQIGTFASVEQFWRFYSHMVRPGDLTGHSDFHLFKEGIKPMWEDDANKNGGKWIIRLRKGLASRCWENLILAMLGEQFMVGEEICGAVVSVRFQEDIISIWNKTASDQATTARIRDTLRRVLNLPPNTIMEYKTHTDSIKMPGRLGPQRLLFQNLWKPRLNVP
Chain of UniProt Q7Z2Z2 (Q7Z2Z2 whole entry, looked up): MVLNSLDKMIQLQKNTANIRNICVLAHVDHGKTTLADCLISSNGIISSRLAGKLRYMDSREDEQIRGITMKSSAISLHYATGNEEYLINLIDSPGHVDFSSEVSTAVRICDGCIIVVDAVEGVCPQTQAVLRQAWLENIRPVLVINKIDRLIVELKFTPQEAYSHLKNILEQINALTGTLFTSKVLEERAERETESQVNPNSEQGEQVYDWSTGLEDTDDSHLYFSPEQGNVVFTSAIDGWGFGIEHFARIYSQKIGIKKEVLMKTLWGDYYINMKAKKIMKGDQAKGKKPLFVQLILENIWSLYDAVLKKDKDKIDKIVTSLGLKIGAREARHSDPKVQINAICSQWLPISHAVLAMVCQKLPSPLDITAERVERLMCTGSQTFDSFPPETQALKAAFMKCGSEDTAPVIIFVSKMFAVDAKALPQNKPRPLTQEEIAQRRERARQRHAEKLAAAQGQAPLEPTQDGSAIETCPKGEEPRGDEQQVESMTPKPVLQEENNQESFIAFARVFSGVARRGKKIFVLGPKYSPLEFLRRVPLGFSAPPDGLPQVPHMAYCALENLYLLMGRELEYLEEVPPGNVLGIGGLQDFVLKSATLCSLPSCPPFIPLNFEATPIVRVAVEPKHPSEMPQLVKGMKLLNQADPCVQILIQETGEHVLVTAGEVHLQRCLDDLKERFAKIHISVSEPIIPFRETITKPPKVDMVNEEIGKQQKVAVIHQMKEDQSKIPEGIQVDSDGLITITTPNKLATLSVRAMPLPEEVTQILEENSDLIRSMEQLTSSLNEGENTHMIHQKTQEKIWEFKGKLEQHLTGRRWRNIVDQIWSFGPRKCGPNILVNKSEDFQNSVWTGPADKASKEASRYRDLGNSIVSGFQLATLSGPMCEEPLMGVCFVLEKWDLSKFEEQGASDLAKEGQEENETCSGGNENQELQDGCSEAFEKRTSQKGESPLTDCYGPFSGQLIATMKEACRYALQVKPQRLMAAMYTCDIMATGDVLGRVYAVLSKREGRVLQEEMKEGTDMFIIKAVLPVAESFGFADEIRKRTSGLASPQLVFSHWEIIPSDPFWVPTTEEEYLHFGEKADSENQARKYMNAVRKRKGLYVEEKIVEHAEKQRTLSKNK

Row | Target | log2 fold change [1] | log2 fold change [2] | log2 fold change [3] | log2 fold change [4] | log2 fold change [5]
1 | EIF4G3 isoform 3 (UniProt O43432) | -0.021 | 0.021 | 0.184 | 0.038 | -0.06
2 | EHBP1L1 (UniProt Q8N3D4) | -0.016 | 0.065 | 0.052 | -0.022 | -0.051
3 | E2F4 (UniProt Q16254) | 0.006 | 0.039 | 0.098 | 0.022 | -0.001
4 | EIF4E2 (UniProt O60573) | -0.043 | -0.01 | -0.007 | -0.06 | 0.055
5 | DNAJB1 (UniProt M0R128) | -0.843 (active) | 0.006 | 0.106 | 0.078 | 0.061
6 | DHCR7 (UniProt Q9UBM7) | -0.061 | 0 | 0.093 | -0.186 | 1.06 (active)
7 | EIF4A1 (UniProt P60842) | -0.043 | 0.096 | 0.05 | -0.005 | -0.042
8 | EIF4G1 isoform 8 (UniProt Q04637) | -0.074 | -0.016 | -0.036 | 0.135 | -0.002
9 | F5 (UniProt P12259) | -0.025 | -0.091 | 0.003 | 0.077 | 0.014
10 | CYP51A1 (UniProt Q16850) | -0.096 | 0.055 | -0.037 | -0.01 | -0.001
11 | DEGS1 (UniProt O15121) | 0.083 | 0.04 | -0.001 | 0.122 | 0.052
12 | DTWD1 (UniProt Q8N5C7) | -0.051 | -0.011 | 0.152 | -0.056 | 0.07
13 | DBT (UniProt P11182) | -0.003 | -0.004 | 0.012 | 0.062 | 0.007
14 | DLD (UniProt P09622) | 0.016 | 0.006 | -0.005 | -0.016 | 0.044
15 | DMXL1 (UniProt Q9Y485) | -0.017 | 0.003 | 0.071 | -0.016 | -0.05
16 | EFL1 (UniProt Q7Z2Z2) | -0.042 | 0.051 | 0.083 | 0.008 | -0.017
17 | CTSB (UniProt P07858) | -0.015 | -0.024 | 0.019 | -0.024 | -0.035
18 | EDC3 (UniProt Q96F86) | -0.198 | 0.12 | 0.019 | 0.063 | 0.026

Row | Target | log2 fold change [1] | log2 fold change [2] | log2 fold change [3] | log2 fold change [4] | log2 fold change [5]
19 | CTSL (UniProt P07711) | -0.017 | -0.07 | 0.015 | 0.031 | 0.104
20 | DCAF10 (UniProt Q5QP82) | 0.015 | -0.018 | 0.056 | 0.013 | -0.011
21 | DDB1 (UniProt Q16531) | 0.023 | -0.003 | 0.01 | 0 | 0.016
22 | CUTA isoform 2 (UniProt O60888) | 0.099 | 0.116 | -0.289 | -0.123 | 0.015
23 | EIF4E isoform 2 (UniProt P06730) | 0.029 | -0.026 | -0.002 | -0.144 | 0.009
24 | DIAPH1 (UniProt O60610) | -0.073 | -0.027 | 0.026 | 0.049 | -0.018
25 | DTNBP1 (UniProt Q96EV8) | -0.033 | 0.031 | 0.02 | 0.001 | 0.013
26 | EEA1 (UniProt Q15075) | 0.022 | -0.015 | 0.011 | 0.021 | 0.038
27 | DCAF6 isoform 3 (UniProt Q58WW2) | 0.04 | -0.017 | 0.003 | 0.032 | 0.027
28 | DOCK8 (UniProt Q8NF50) | 0.096 | -0.223 | -0.01 | 0.152 | -0.087
29 | EXOC7 (UniProt Q9UPT5) | -0.063 | -0.001 | 0.035 | 0.07 | -0.014
30 | DMAC1 (UniProt Q96GE9) | 0.058 | -0.041 | 0.05 | -0.085 | 0.023
31 | DYRK1A isoform 2 (UniProt Q13627) | -0.062 | 0.059 | 0.085 | 0.026 | 0.011
32 | DNAAF2 (UniProt Q9NVR5) | 0.039 | 0.02 | -0.013 | -0.003 | 0.002
33 | DNAJC7 (UniProt Q99615) | -0.045 | 0.043 | 0.072 | -0.013 | 0
34 | DNAJC19 (UniProt Q96DA6) | 0.025 | 0.021 | 0.05 | 0 | -0.041
35 | DDX39A (UniProt O00148) | -0.174 | 0.063 | 0.025 | 0.015 | -0.01
